Results filed as inconclusive are left out. The source made the active and inactive calls. Rule for the calls, unless noted: active = hit-call score of the fitted dose curve at least 0.9, where 1 is the maximum; inactive = score below 0.9.

The results in this text go back to PubChem BioAssay (EPA / NIEHS).

For assay [1], the target named is human Peroxisome Proliferator-activated Receptor alpha (PPARa), PPARA (gene 5465) (UniProt Q07869). Nature of the assay: ATG_PPARa_TRANS: Attagene TRANS-FACTORIAL HepG2 Assay for human Peroxisome Proliferator-activated Receptor alpha (PPARa) (AID 2283001; active = hit-call score of the fitted dose curve at least 0.9, where 1 is the maximum). In outline: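 Reporter transcripts quantified by RT-PCR plus capillary electrophoresis after 24 h treatment, fitted upward relative to DMSO. Cells: human HepG2 transiently carrying multiple GAL4-UAS reporter units driven by NR-Gal4 chimeras.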
human Peroxisome Proliferator-activated Receptor alpha (PPARa), PPARA (gene 5465), sequence (Q07869 whole entry, looked up, the tested form may be a part): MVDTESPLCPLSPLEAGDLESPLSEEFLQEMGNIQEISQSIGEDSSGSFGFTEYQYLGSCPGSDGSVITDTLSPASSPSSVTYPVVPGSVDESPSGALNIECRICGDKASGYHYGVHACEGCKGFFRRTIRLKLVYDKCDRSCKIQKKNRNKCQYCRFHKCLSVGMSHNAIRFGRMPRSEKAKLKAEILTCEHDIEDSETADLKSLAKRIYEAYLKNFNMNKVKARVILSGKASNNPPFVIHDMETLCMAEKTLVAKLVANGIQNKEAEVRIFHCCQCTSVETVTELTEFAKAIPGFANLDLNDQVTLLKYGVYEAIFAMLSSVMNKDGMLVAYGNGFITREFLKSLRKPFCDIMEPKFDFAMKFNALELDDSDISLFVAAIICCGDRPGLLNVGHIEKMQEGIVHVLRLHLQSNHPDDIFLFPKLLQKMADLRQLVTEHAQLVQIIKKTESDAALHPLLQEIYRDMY

Read-out in assay [2]: Intercellular Adhesion Molecule 1 (ICAM1), ICAM1 (gene 3383)
Nature of the assay: BSK_3C_ICAM1: BioMAP Diversity Plus: 3C Assay for Intercellular Adhesion Molecule 1 (ICAM1) Biomarker Activity (AID 2283003). To be noted: primary human endothelial cells (HUVEC); actives raise or lower the signal. A digest of the protocol: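 Chemicals are dosed onto primary human umbilical vein endothelium (3C system). After 24 h, ICAM-1 is measured by ELISA, and responses are fitted bidirectionally relative to DMSO.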

Assay [3] has as its target Nuclear receptor subfamily 1 group I member 2 (Homo sapiens) (UniProt O75469). Nature of the assay: ATG_PXR_TRANS: Attagene TRANS-FACTORIAL HepG2 Assay for human Pregnane X Receptor (PXR) (AID 2283008; active = hit-call score of the fitted dose curve at least 0.9, where 1 is the maximum). In outline: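 Transient HepG2 transfectants carrying multiplexed reporter transcription units; PXR activity read through a Gal4 chimera. 24 h exposure. RT-PCR/CE fluorescence; upward curve fit referenced to DMSO.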

For assay [4], the target named is human Retinoic Acid Receptor gamma (RARg), RARG (gene 5916) (UniProt P13631). Nature of the assay: ATG_RARg_TRANS: Attagene TRANS-FACTORIAL HepG2 Assay for human Retinoic Acid Receptor gamma (RARg) (AID 2283009; active = hit-call score of the fitted dose curve at least 0.9, where 1 is the maximum). In outline:
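TRANS format measured activity of exogenous NR-GAL4 fusion (RARg) in transfected HepG2 liver cells after 24 h dosing. Induced reporter RNA was detected by RT-PCR/capillary electrophoresis fluorescence, analysed in the positive direction against DMSO.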

Assay [5] concerns the target human RAR-related Orphan Receptor beta (RORb), RORB (gene 6096) (UniProt Q92753). Nature of the assay: ATG_RORb_TRANS: Attagene TRANS-FACTORIAL HepG2 Assay for human RAR-related Orphan Receptor beta (RORb) (AID 2283010; active = hit-call score of the fitted dose curve at least 0.9, where 1 is the maximum). In outline: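 Transfect HepG2 with multiple GAL4-UAS reporter transcription units; dose chemicals for 24 h; isolate RNA, reverse-transcribe and PCR-amplify reporter sequences; label, digest and resolve fragments by capillary electrophoresis; fit increases relative to DMSO.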

Assay [6] deals with Retinoic acid receptor RXR-alpha (Homo sapiens) (UniProt P19793). Nature of the assay: ATG_RXRa_TRANS: Attagene TRANS-FACTORIAL HepG2 Assay for human Retinoid X Receptor alpha (RXRa) (AID 2283012; active = hit-call score of the fitted dose curve at least 0.9, where 1 is the maximum). A digest of the protocol: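 Measures exogenous chimeric NR-GAL4 activity in transfected HepG2 liver cells after 24 h of dosing. Induced reporter mRNA was detected by RT-PCR with capillary electrophoresis, and gain of signal was analysed against DMSO.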
Retinoic acid receptor RXR-alpha (Homo sapiens), sequence (P19793 whole entry, looked up, the tested form may be a part): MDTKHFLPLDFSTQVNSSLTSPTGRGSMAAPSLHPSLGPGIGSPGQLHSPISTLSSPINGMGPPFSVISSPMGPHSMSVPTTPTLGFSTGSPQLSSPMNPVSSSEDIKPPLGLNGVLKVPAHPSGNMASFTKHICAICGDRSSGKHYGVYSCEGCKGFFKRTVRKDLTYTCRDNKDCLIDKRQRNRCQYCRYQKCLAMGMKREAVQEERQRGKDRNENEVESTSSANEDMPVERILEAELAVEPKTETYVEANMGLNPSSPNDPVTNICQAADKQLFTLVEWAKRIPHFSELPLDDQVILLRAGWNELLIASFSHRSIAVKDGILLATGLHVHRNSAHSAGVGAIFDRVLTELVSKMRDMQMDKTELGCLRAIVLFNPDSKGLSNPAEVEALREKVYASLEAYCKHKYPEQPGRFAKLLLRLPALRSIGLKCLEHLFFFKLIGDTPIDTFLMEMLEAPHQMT

Read-out in assay [7]: E-selectin (Homo sapiens) (UniProt P16581)
Nature of the assay: BSK_3C_Eselectin: BioMAP Diversity Plus: 3C Assay for Eselectin Biomarker Activity (AID 2283015).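 For outcome: cell surface E-selectin protein quantified by ELISA 24 h after dosing.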 The settings on record: primary human endothelial cells (HUVEC); actives raise or lower the signal. A digest of the protocol: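 ELISA read-out of E-selectin on endothelial monolayers after 24 h chemical treatment. Human umbilical vein primary cells served as the system, with DMSO defining baseline activity for bidirectional fitting.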

Read-out in assay [8]: Interleukin-1 alpha (IL1a), IL1A (gene 3552)
Nature of the assay: BSK_BE3C_IL1a: BioMAP Diversity Plus: BE3C Assay for Interleukin-1 alpha (IL1a) Biomarker Activity (AID 2283016). The settings on record: primary human bronchial epithelial cells; actives raise or lower the signal. In outline:
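Signal from IL-1a ELISA, taken 24 h after chemical dosing of human bronchial epithelial cells, is compared with DMSO as baseline using bidirectional curve fitting.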

Read-out in assay [9]: Monocyte Chemoattractant Protein-1 (MCP1), CCL2 (gene 6347)
Nature of the assay: BSK_3C_MCP1: BioMAP Diversity Plus: 3C Assay for Monocyte Chemoattractant Protein-1 (MCP1) Biomarker Activity (AID 2283017). The settings on record: primary human endothelial cells (HUVEC); actives raise or lower the signal. A digest of the protocol:
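ELISA read-out of MCP-1 from human umbilical vein endothelial cell cultures harvested 24 h post-dosing. Gain or loss of signal was fitted relative to DMSO.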

Read-out in assay [10]: Monocyte Chemoattractant Protein-1 (MCP1), CCL2 (gene 6347)
Nature of the assay: BSK_4H_MCP1: BioMAP Diversity Plus: 4H Assay for Monocyte Chemoattractant Protein-1 (MCP1) Biomarker Activity (AID 2283018). To be noted: primary human endothelial cells (HUVEC); actives raise or lower the signal. In outline: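 Endothelial cells from umbilical vein were treated with test chemical, then after 24 h MCP-1 levels were quantified by ELISA; endpoint values came from bidirectional fitting with DMSO as baseline of activity.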

Read-out in assay [11]: Human Leukocyte Antigen - DR isotype (HLADR), HLA-DRA (gene 3122)
Nature of the assay: BSK_3C_HLADR: BioMAP Diversity Plus: 3C Assay for Human Leukocyte Antigen - DR isotype (HLADR) Biomarker Activity (AID 2283019).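 For outcome: ELISA of cell-surface HLA-DR on HUVEC 24 h after dosing.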 The settings on record: primary human endothelial cells (HUVEC); actives raise or lower the signal. A digest of the protocol:
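ELISA readout of surface HLA-DR on human umbilical vein endothelium, taken 24 h after chemical treatment. Gain- and loss-of-signal were both fitted relative to DMSO.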

Read-out in assay [12]: Interleukin-8 (IL8), CXCL8 (gene 3576)
Nature of the assay: BSK_3C_IL8: BioMAP Diversity Plus: 3C Assay for Interleukin-8 (IL8) Biomarker Activity (AID 2283020). The settings on record: primary human endothelial cells (HUVEC); actives raise or lower the signal. A digest of the protocol: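 Endothelial primary cells of human umbilical vein origin are dosed with chemical; after 24 h the IL-8 biomarker is measured by ELISA, and concentration–response is fitted in both directions versus DMSO.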

Read-out in assay [13]: Monokine induced gamma interferon (MIG), CXCL9 (gene 4283)
Nature of the assay: BSK_3C_MIG: BioMAP Diversity Plus: 3C Assay for Monokine induced gamma interferon (MIG) Biomarker Activity (AID 2283021).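 For AC50: MIG protein level measured by immunoassay in the treated endothelial cultures.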 To be noted: primary human endothelial cells (HUVEC); actives raise or lower the signal. In outline:
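Endothelial primary cells (human umbilical vein) are dosed with test chemical in the 3C system. MIG levels are measured by ELISA at 24 h and fitted in both directions relative to DMSO.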

The target in assay [14] is Peroxisome proliferator-activated receptor gamma (Homo sapiens) (UniProt P37231). Nature of the assay: ATG_PPARg_TRANS: Attagene TRANS-FACTORIAL HepG2 Assay for human Peroxisome Proliferator-activated Receptor-gamma (PPARg) (AID 2283007; active = hit-call score of the fitted dose curve at least 0.9, where 1 is the maximum). A digest of the protocol: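 Multiplexed reporter transcription units in HepG2, 24 h dosing, reporter transcripts quantified by fluorescent RT-PCR and capillary electrophoresis. Increase over DMSO scored.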
Peroxisome proliferator-activated receptor gamma (Homo sapiens), sequence (P37231 whole entry, looked up): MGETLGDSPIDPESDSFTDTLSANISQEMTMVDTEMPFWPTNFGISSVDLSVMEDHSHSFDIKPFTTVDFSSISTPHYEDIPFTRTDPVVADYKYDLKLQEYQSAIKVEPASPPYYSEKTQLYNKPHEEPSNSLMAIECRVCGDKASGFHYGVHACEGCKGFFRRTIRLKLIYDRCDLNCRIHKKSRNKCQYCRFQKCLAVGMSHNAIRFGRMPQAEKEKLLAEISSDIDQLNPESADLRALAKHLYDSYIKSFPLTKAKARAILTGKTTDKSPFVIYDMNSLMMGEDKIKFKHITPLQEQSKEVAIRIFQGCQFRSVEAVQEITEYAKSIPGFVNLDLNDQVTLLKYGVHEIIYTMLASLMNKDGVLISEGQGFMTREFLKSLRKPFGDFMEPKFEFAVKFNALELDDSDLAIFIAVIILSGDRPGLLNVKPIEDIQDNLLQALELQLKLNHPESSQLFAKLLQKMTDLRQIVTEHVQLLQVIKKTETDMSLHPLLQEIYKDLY

Assay [15] deals with human Thyroid Receptor alpha (THRa1), THRA (gene 7067) (UniProt P10827). Nature of the assay: ATG_THRa1_TRANS: Attagene TRANS-FACTORIAL HepG2 Assay for human Thyroid Receptor alpha (THRa1) (AID 2283014; active = hit-call score of the fitted dose curve at least 0.9, where 1 is the maximum). A digest of the protocol: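 Reporter transcript induction, read by capillary electrophoresis of 6-FAM-labelled RT-PCR products, reflects activity of a transfected THRa1-Gal4 fusion in HepG2 liver cells. Cells were dosed for 24 h; activity was fitted in the positive direction against DMSO.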
human Thyroid Receptor alpha (THRa1), THRA (gene 7067), sequence (P10827 whole entry, looked up, the tested form may be a part): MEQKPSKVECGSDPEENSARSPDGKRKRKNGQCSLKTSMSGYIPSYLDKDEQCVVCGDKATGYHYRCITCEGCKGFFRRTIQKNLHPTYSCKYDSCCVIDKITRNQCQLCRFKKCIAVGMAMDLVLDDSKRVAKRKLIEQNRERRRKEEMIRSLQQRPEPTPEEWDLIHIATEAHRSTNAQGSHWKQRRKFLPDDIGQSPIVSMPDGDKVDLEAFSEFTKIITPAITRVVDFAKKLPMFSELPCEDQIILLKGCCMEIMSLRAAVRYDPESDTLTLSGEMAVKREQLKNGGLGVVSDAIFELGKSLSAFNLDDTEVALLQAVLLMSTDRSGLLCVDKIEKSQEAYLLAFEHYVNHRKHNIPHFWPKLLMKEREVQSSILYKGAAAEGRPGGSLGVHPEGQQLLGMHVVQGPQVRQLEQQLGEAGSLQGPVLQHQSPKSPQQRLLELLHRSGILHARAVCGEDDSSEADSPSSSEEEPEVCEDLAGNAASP

Assay [16] concerns the target human Retinoid X Receptor beta (RXRb), RXRB (gene 6257) (UniProt P28702). Nature of the assay: ATG_RXRb_TRANS: Attagene TRANS-FACTORIAL HepG2 Assay for human Retinoid X Receptor beta (RXRb) (AID 2283013; active = hit-call score of the fitted dose curve at least 0.9, where 1 is the maximum). In outline:
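Chimeric receptor-Gal4 activity was assessed in transiently transfected human HepG2 cells after 24 h exposure. Transcripts from GAL4-UAS reporters were quantified by fluorescent RT-PCR and capillary electrophoresis, with DMSO as negative control and baseline.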

A short description of assay [17]: BSK_3C_Proliferation: Cell Proliferation Assessment in the BioMAP Diversity Plus: 3C Assay (AID 2283006).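 For AC50: potency may reflect either rise or fall in cell number versus DMSO.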 The settings on record: primary human endothelial cells (HUVEC). A digest of the protocol: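 Cells (human umbilical vein endothelial, sub-confluent) receive test chemical; after 48 h they are fixed in 10% trichloroacetic acid, stained with 0.1% SRB and read at 560 nm. Activity is referenced to DMSO, fitting increases and decreases.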

human RAR-related Orphan Receptor beta (RORb), RORB (gene 6096), sequence (Q92753 whole entry, looked up, the tested form may be a part): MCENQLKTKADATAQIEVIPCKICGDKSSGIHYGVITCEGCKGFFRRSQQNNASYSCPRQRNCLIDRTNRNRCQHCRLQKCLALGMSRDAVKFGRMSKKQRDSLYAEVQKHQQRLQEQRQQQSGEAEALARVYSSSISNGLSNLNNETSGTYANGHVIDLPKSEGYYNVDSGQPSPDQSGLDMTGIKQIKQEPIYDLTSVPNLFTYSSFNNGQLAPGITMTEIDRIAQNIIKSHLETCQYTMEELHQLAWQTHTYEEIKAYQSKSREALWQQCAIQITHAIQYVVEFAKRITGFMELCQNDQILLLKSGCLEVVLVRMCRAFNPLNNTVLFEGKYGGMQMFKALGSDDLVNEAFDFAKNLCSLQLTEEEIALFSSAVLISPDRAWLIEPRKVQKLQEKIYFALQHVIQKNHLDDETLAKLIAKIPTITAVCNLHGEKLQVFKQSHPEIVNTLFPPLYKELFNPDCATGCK
human Retinoid X Receptor beta (RXRb), RXRB (gene 6257), sequence (P28702 whole entry, looked up, the tested form may be a part): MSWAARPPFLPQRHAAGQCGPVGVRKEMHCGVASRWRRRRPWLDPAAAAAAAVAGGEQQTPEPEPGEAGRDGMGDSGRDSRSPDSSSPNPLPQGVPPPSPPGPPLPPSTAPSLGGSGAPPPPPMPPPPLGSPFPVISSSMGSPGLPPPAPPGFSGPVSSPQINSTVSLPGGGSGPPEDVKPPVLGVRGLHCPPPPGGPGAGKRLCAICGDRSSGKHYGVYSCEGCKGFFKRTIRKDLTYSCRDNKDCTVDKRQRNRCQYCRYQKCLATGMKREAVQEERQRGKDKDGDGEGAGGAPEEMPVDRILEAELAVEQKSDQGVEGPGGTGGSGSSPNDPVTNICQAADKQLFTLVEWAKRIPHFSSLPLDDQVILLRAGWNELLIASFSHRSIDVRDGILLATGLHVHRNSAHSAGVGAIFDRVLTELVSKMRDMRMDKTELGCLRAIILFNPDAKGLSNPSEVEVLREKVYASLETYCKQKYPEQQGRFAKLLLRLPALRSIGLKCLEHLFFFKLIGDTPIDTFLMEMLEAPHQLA
Nuclear receptor subfamily 1 group I member 2 (Homo sapiens), sequence (O75469 whole entry, looked up, the tested form may be a part): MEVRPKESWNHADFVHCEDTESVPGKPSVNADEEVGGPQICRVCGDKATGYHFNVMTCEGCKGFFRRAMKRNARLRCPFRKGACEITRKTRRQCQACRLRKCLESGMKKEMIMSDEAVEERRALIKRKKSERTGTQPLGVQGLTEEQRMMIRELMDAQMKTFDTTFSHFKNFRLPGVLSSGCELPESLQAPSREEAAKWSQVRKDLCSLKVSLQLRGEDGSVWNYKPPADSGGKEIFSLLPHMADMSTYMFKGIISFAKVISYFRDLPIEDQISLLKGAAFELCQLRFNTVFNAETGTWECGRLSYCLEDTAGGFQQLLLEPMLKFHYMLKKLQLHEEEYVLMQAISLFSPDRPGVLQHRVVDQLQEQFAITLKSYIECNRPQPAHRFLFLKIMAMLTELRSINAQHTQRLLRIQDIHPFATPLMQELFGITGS
E-selectin (Homo sapiens), sequence (P16581 whole entry, looked up): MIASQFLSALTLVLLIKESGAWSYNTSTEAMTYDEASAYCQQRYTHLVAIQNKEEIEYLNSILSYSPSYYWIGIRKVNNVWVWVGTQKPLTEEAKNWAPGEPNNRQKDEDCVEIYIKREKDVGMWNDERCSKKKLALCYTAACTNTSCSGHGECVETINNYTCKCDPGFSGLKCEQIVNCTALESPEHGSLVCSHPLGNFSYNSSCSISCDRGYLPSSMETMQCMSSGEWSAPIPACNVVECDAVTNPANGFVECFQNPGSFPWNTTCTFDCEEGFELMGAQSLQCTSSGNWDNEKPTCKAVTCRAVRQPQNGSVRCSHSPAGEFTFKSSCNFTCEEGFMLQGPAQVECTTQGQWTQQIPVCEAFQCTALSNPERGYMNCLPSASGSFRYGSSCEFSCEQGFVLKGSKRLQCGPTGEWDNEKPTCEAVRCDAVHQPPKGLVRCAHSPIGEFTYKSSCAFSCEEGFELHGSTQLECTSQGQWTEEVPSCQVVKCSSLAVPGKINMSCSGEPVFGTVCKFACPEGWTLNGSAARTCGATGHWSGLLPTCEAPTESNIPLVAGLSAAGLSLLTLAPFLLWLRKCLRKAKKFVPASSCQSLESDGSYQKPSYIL
human Retinoic Acid Receptor gamma (RARg), RARG (gene 5916), sequence (P13631 whole entry, looked up, the tested form may be a part): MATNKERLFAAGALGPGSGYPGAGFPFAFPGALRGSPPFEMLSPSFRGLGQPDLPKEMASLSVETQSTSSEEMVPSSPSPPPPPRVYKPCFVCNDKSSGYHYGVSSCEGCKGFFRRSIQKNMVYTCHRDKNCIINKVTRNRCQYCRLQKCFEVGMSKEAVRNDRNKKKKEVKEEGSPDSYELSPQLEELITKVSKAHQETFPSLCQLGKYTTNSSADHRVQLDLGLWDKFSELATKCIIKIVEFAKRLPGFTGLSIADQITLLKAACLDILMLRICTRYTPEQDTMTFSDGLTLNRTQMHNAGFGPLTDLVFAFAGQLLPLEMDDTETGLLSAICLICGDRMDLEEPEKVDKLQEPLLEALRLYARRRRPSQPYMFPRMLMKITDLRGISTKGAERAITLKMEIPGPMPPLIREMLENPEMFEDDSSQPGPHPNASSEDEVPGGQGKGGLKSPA

In the case of `Cc1ccc(N)c(N)c1`, the outcome in assay [1], in assay [2], in assay [3], in assay [4], in assay [5] and in assay [6] was inactive. In addition, the result in assay [8], in [9], in assay [10] and in [13] was inactive. Besides, the results for the AC50 in assay [7], in assay [11] and in [12] were 6.22 µM (active), 7.53 µM (active) and 3.17 µM (active), respectively.

With `CN(C)C(=O)Nc1ccc(Cl)cc1`, the compound was classed as inactive in assay [1], in assay [2], in [14], in assay [6], in assay [15] and in [7]. Moreover, the result in [8], in assay [9], in assay [10], in assay [11], in [12] and in assay [13] was inactive.

Turning to `Oc1ccccc1Cl`, the compound was called inactive in assay [1], in assay [2], in assay [14], in assay [3], in [6] and in assay [16]. Further, the result in assay [7], in assay [8], in assay [9], in assay [10], in [11] and in assay [12] was inactive. For the same compound, in assay [13], the result was inactive.

Turning to `CN(C)c1ccccc1`, the outcome in assay [1], in assay [2], in assay [5], in [6], in [15] and in [7] was inactive. The outcome in [8], in assay [9], in assay [10], in assay [11], in assay [12] and in [13] was inactive.

Take `Clc1ccccc1Cl`: the compound was called inactive in assay [1], in assay [2], in [14], in [7], in [8] and in assay [9]. The outcome in [10], in [11], in assay [12] and in assay [13] was inactive.

As to `Cn1cc(-c2ccccc2)c(=O)c(-c2cccc(C(F)(F)F)c2)c1`, the result in [2], in assay [17], in [14], in assay [7], in [8] and in [9] was inactive. Moreover, the outcome in [10], in assay [11], in [12] and in assay [13] was inactive. In addition, the AC50 in [3] was 4.04 µM (active).

As for `Clc1ccc(C(c2ccc(Cl)cc2)C(Cl)(Cl)Cl)cc1`, the AC50 in assay [2] is 34.7 µM (active); in [17], 20.1 µM (active); in assay [7] it was 29.2 µM (active); in assay [9] it was 26.9 µM (active); in assay [11], 25.8 µM (active); in [12], 22.7 µM (active). Moreover, the AC50 in [13] was 34.5 µM (active). For the same compound, the compound was called inactive in [14], in assay [16], in assay [15] and in [8].

For `CCN(CC)CCO`, the result in assay [2], in assay [6], in [16], in assay [7], in [8] and in assay [9] was inactive. In addition, the outcome in [10], in assay [11], in assay [12] and in assay [13] was inactive.

`[Cl-].[Cl-].[Hg+2]`: the result in [2], in [14], in assay [3], in assay [5], in [6] and in assay [16] was inactive. For the same compound, the result in [15] and in assay [9] was inactive. Also, the half-maximal activity concentration (AC50) was 32.6 µM (active) in assay [17]; 36.7 µM (active) in [7]; 31 µM (active) in assay [8]; 30.7 µM (active) in assay [10]; 30 µM (active) in assay [11]; 31.1 µM (active) in assay [12]. Moreover, in [13], the concentration at half-maximal activity (AC50) is 30.9 µM (active).

On to `CNC(=O)Oc1cccc2c1OC(C)(C)C2`, for which the result in assay [2], in [17], in assay [14], in [3], in assay [5] and in assay [6] was inactive. The outcome in assay [15], in assay [7], in [8], in [9], in assay [10] and in assay [11] was inactive. The outcome in [12] and in assay [13] was inactive. Besides, the half-maximal activity concentration (AC50) in [16] is 58.7 µM (active).

One may read the AC50 as the midpoint of the concentration-response curve, whichever way the signal moves.
